PubChem BioAssay AID485284 (NMMLSC, 2010)
Measured potencies and affinities stand elsewhere.

Assay: loss of vesicle association with mouse CD8+ T cells – mouse 2C CD8+ T cells, flow cytometry, dose response (AID 485284);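 note: drosophila derived vesicles carrying Ld MHC with QL9 peptide plus B7-1 and ICAM-1; vesicle binding seen as anti-B7-1 PE fluorescence on CD8 gated cells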
Conditions: 2C mouse CD8+ T cell-exosome binding; at 45 µM (top of the series)

| SMILES | binding remaining, % of control [%] |
| --- | --- |
| CCOC(=O)c1cnc(=O)[nH]c1C | 189 |
| CC1CCCN(CC(=O)NC(=O)NC2CCCCC2)C1 (centres undefined) | 109 |
| CS(=O)(=O)c1cccc(-c2csc(N3CCC(C(N)=O)CC3)n2)c1 | 150 |
| O=C(NC(=S)Nc1nc(-c2ccccc2)cs1)c1cccs1 | 173 |
| CCOc1ccc(CCNC(=O)c2cccc(-n3cnnn3)c2)cc1OCC | 164 |
| COc1ccc(NC(=O)COC(=O)c2cc(Cl)ccc2O)cc1S(=O)(=O)N1CCCCC1 | 75.3 |
| CCCCN(C(=O)COC(=O)c1ccc(C=O)cc1)c1c(N)n(CCC)c(=O)[nH]c1=O | 50.1 |
| CC(=O)Nc1ccc(S(=O)(=O)NC2CCSc3ccccc32)cc1 (centres undefined) | 273 |
| CCCNC(=O)c1nc2ncc(Br)cn2n1 | 153 |
| O=C(NCc1ccccc1C(F)(F)F)C1CCC(=O)N(CCCc2ccccc2)C1 (centres undefined) | 90.8 |
| Cc1ccc(S(=O)(=O)N2CCN(CCOc3c(Cl)cccc3Cl)CC2)cc1C | 100 |
| Cc1cc(S(=O)(=O)N2CCN(Cc3ccccc3)CC2)c(C)s1 | 94.5 |
| Cc1noc(C)c1C(=O)OC(C)C(=O)N1CCc2ccccc21 (centres undefined) | 96.2 |
| Cc1ccsc1C(=O)OCC(=O)N1CCN(c2ccccc2)CC1 | 129 |
| CC(C)(C)Nc1nc2nonc2nc1NC(C)(C)C | 147 |
| Cc1cc(F)ccc1S(=O)(=O)N1CCCOC1CNC(=O)C(=O)NC1CCCC1 (centres undefined) | 67.8 |
| O=C(Cn1cc2c(n1)CCCC2)NCc1ccccn1 | 106 |

| SMILES | binding remaining, % of control [%] |
| --- | --- |
| Cn1c(=O)c2cc(S(=O)(=O)NCCC(=O)NC3CCCCCC3)ccc2n(C)c1=O | 83.7 |
| COc1cc(OC)c2cc(C(=O)N[C@H](C(=O)N3CCC[C@H]3C(=O)O)C(C)C)n(C)c2c1 | 99.6 |
| COc1cc(F)c(C2=CC(=O)C[C@H](c3ccc(F)cc3)C2)cc1F | 108 |
| CCCc1cc(=O)[nH]c(SCC(=O)N2c3ccccc3CC2C)n1 (centres undefined) | 126 |
| COc1ccc(NC(=O)[C@H](C)NC(=O)C2CCN(S(=O)(=O)c3ccc(C)cc3)CC2)cc1 | 108 |
| CCOC(=O)N1CCC(=NNc2ncc(C(F)(F)F)cc2Cl)CC1 | 24.2 |
| CN1CCN(S(=O)(=O)c2ccc(C(=O)Nc3ccccc3)cc2)CC1 | 124 |
| CCOc1ccc(Cl)cc1/C=N/NC(=O)c1ccccc1 | 35.5 |
| Cc1ccc(Cn2c([N+](=O)[O-])cnc2C)cc1 | 35 |
| CCOc1ccc(NC(=O)CN(C)C(=O)C2CC(=O)N(Cc3ccco3)C2)cc1OCC (centres undefined) | 145 |
| Cc1c(C(=O)N(C)Cc2ccccc2)oc2ccc(S(=O)(=O)N3CCCC3)cc12 | 120 |
| O=C(NC(=S)NCc1ccco1)c1ccc(Br)cc1 | 136 |
| Cc1cccc(Nc2nc(-c3ccccn3)cs2)n1 | 69.7 |
| Cc1ccc(NC(=O)COC(=O)CCc2c[nH]c3ccccc23)c(C)c1 | 138 |
| O=C(/C=C/c1ccc(Br)cc1)c1ccc(NC(=O)c2ccco2)cc1 | 98.2 |
| O=C(CCC(=O)N1CCOCC1)NCc1cccc(C(F)(F)F)c1 | 64.2 |
| CCOC(=O)c1sc(NC(=O)C2CC(=O)N(c3ccccc3OC)C2)nc1C (centres undefined) | 141 |
